These results are taken from ChEMBL document CHEMBL3988442, “University of Dundee, Small-Polar-MMV Screening Library” (2021).

Experiment [1] deals with T1, Aspartate--tRNA(Asp/Asn) ligase (Mycobacterium tuberculosis (strain ATCC 25618 / H37Rv)) (UniProt P9WFW3).
T1 sequence (whole entry): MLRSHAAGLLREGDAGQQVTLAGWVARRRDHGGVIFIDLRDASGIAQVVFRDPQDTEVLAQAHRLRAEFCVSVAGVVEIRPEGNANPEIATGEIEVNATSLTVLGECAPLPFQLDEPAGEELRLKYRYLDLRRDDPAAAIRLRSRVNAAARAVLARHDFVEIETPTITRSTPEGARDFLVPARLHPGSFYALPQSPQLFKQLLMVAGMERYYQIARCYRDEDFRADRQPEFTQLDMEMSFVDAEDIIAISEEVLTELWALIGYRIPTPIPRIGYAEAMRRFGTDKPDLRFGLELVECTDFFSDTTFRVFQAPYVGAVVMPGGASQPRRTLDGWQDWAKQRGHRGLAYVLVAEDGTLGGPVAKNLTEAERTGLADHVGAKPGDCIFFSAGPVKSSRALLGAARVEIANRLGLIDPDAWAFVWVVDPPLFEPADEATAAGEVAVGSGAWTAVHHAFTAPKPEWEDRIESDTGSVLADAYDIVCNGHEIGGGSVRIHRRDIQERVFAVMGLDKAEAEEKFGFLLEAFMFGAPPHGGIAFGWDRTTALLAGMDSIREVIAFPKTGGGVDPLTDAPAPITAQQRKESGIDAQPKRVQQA
As to the kind of experiment: Assay for Asp RNA synthetase-1 from Mycobacterium tuberculosis. Further details: scale not given: direction of the effect not stated beside the values. The format is functional. The note with it: 30 µM.

The target in experiment [2] is Shiga toxin 2 (Escherichia coli O157:H7) (UniProt P09385+P09386). As to the kind of experiment: E. coli 0.157:H7 Shiga Toxin SOP - stx2 screening assay. The format is functional. Further details: scale not given: direction of the effect not stated beside the values. The note with it: 30 µM.

Regarding `Cn1cc(C2CCCN2Cc2csc(-c3ccsc3)n2)cn1` (centres undefined), the results for the Percent Effect in experiment [1] and in experiment [2] were 7.77% and -5.27%, respectively.

In the case of `CC1CN(Cc2nccn2C)CCN1c1ccc2nncn2n1` (centres undefined), the Percent Effect in experiment [1] is -6.07%; in experiment [2], -28.7%.

For the compound `Cc1ncc(C)c(N2CCCC(CO)(Cc3cccc(Cl)c3)C2)n1` (centres undefined), the Percent Effect is 2.71% in experiment [1] and -21.4% in experiment [2].

Turning to `Cc1noc(C(C)C)c1C(=O)NS(=O)(=O)c1ccc2c(c1)OCCCO2`, the Percent Effect was 2.22% in experiment [1] and -0.248% in experiment [2].

For the compound `c1csc(-c2nc(CN3CCOC(Cn4cncn4)C3)co2)c1` (centres undefined), the values for the Percent Effect in experiment [1] and in experiment [2] were 21.8% and 19.9%, respectively.

On to `CN(C)C(C)(C)CNC(=O)C(C)(C)c1ccccc1F`, for which the Percent Effect in experiment [1] was -0.279%; in experiment [2], 13.2%.

On to `Cn1cc(C2COC3(CCN(C(=O)c4ccc(F)cc4)CC3)C2)cn1` (centres undefined), for which the Percent Effect amounted to 0.474% in experiment [1] and 4.34% in experiment [2].

For the compound `CC(=O)N(Cc1ncc(C(C)C)o1)C1CCN(CCn2cccn2)C1` (centres undefined), the Percent Effect in experiment [1] is -1.37%; in experiment [2] it was 3.59%.

Take `CC(C)NC(=O)N1CCc2nc(C(=O)NCc3ccccc3)sc2CC1`: the Percent Effect turned out to be 0.168% in experiment [1] and 4.49% in experiment [2].

In the case of `COc1cccc(N2CCN(Cc3ccc(NC(C)=O)cc3)CC2=O)c1`, the figures for the Percent Effect in experiment [1] and in experiment [2] were -1.75% and -2.21%, respectively.

With `c1ccc(-c2noc(CN3CCc4cncnc4C3)n2)nc1`, the Percent Effect in experiment [1] is 2.21%; in experiment [2] it was -24.6%.

Consider `COCCC(=O)N1C[C@H]2CN(Cc3cccc(C)n3)C(=O)[C@H]2C1`, for which the Percent Effect in experiment [1] is 0.774%; in experiment [2], -18.7%.

As for `CC(NC(=O)NCCCN1CCCCCC1)c1nncn1C` (centres undefined), the Percent Effect in experiment [1] was 2.07%; in experiment [2], -17.6%.

Turning to `Cc1cc(=O)[nH]c(SCC(=O)N(C)CC2Cc3ccccc3CN2C)n1` (centres undefined), the Percent Effect stood at 1.96% in experiment [1] and 5.78% in experiment [2].

On to `O=C(c1ccc(F)c(F)c1)N1CCCSCC1CN1CCCC1` (centres undefined), for which the values for the Percent Effect in experiment [1] and in experiment [2] were 3.66% and 2.2%, respectively.

In the case of `CS(=O)(=O)c1ccc(NC(=O)NCc2ccc3c(c2)CCC3)cn1`, the Percent Effect in experiment [1] is 1.92%; in experiment [2], -9.09%.

Take `CC(C)C1CN(C(=O)c2nccnc2N)CCS1` (centres undefined): the Percent Effect in experiment [1] was 13%; in experiment [2], -15.2%.

Take `COc1ccc(C(=O)N2CC[C@H](CO)[C@H](O)C2)c(C)c1`: the Percent Effect is -1.53% in experiment [1] and 9.86% in experiment [2].

`COc1ccc(CN2C[C@@H]3OCCN(CC4CCCO4)[C@@H]3C2)cc1` (some centres undefined): the results for the Percent Effect in experiment [1] and in experiment [2] were -0.535% and -4.29%, respectively.

`COCCC(=O)N1CCn2c(COCC3CC3)cnc2C1C` (centres undefined): the Percent Effect in experiment [1] worked out at 3.62%; in experiment [2], 5.04%.

As for `CN(Cc1cnn(C)c1)C(=O)NC1CCS(=O)(=O)C1` (centres undefined), the Percent Effect is -2.67% in experiment [1] and 14.6% in experiment [2].

For `Cc1nc(CN(Cc2ccccc2)C2CCS(=O)(=O)C2)oc1C` (centres undefined), the Percent Effect in experiment [1] is -0.478%; in experiment [2], 24.1%.

Take `c1ccc2sc(CN3CCOC(Cn4cccn4)C3)nc2c1` (centres undefined): the figures for the Percent Effect in experiment [1] and in experiment [2] were -0.285% and 27.3%, respectively.

Regarding `Cc1noc(C)c1-c1cncc(C2CCCN2Cc2cncnc2)n1` (centres undefined), the Percent Effect was -2.78% in experiment [1] and 0.369% in experiment [2].

Consider `Cc1cccc(C(=O)N2C[C@@H]3OCCN(c4ncccn4)[C@@H]3C2)n1`, for which the Percent Effect stood at 2.48% in experiment [1] and 2.47% in experiment [2].

Regarding `Cc1cn2c(n1)CCC(NC(=O)c1cc(Br)cn1C)C2` (centres undefined), the Percent Effect is -1.87% in experiment [1] and -34.8% in experiment [2].

Take `Cc1cccc(NC(=O)CNC(=O)Cn2ncc(Cl)c(Cl)c2=O)c1C`: the Percent Effect in experiment [1] is 9.53%; in experiment [2], -21.2%.

In the case of `Cn1nccc1-c1ccc2nc(C3CCN(CCO)CC3)nn2c1`, the results for the Percent Effect in experiment [1] and in experiment [2] were -1.83% and -15.6%, respectively.

Consider `Cc1cnn(CCNCC(=O)NCc2ccccc2)c1`, for which the Percent Effect in experiment [1] is 1.29%; in experiment [2], 10.2%.

Consider `O=C(Cn1ccc2sccc2c1=O)NCc1ccc2c(c1)OCO2`, for which the Percent Effect in experiment [1] was 0.0437%; in experiment [2], -8.21%.

On to `CN(CC(=O)N1CCCC1Cn1cccn1)c1cnccn1` (centres undefined), for which the Percent Effect is -1.26% in experiment [1] and -0.699% in experiment [2].

Consider `CC(C)CN1C(=O)c2ccc(C(=O)NCCc3c[nH]cn3)cc2C1=O`, for which the Percent Effect in experiment [1] is 0.813%; in experiment [2], -22.9%.

Take `CCn1cnnc1C1CCN(C(=O)COCCc2ccccc2)CC1`: the Percent Effect is -3.95% in experiment [1] and -20.2% in experiment [2].

On to `COCc1ccccc1CNc1cc(N2CCCC2CO)ncn1` (centres undefined), for which the Percent Effect in experiment [1] is -1.49%; in experiment [2] it was -4.23%.

For `COCCN1C[C@@H](C)[C@@]2(COCCN(C(=O)c3cnc(C)cn3)C2)C1`, the figures for the Percent Effect in experiment [1] and in experiment [2] were -1.78% and -19.1%, respectively.

As to `Cc1cc(C(=O)N2CCCCC2C)ccc1NCCCO` (centres undefined), the Percent Effect in experiment [1] is -5.49%; in experiment [2], 11.1%.

In the case of `Cc1[nH]c(=O)[nH]c(=O)c1CN1CCCC(CCc2c(F)cccc2F)C1` (centres undefined), the Percent Effect in experiment [1] is 0.725%; in experiment [2] it was 0.432%.
